Screening data deposited in PubChem BioAssay by National Center for Advancing Translational Sciences (NCATS).
Sampled rows, rich in hits. Any-hit rate of the full collection: about 8.3%.
SW480 rerep: induces DNA re-replication in SW480 colon adenocarcinoma cells. Potency, µM (doses to about 46.1 µM), actives largely listed as activators. 1.8% of 340,000 active. SW480 DNA re-replication, Hoechst DNA content imaging, 48 h; further: nearly all actives have a fitted effect of over 55% in size
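Treated cells incubate 48 hr (37 C, 5% CO2), are stained 40 min with Hoechst, and nuclear fluorescence is enumerated; a rise in nuclei with high DNA signal marks re-replication.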
Giardia killer: Giardia lamblia killing; activity change, % at 7.66 µM, hits read low; 0.15% of 340,000 active; Giardia lamblia trophozoite viability; AID 540267; in the data active means activity change below about -80%; inconclusive means between about -30% and that limit;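 further: parasites exposed to compound for two days anaerobically before the ATP read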
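Viability, read as ATP luminescence: trophozoites at 100 cells/well, compound added, 48 hrs anaerobic at 37 deg C, then 15-30 min room-temperature development before reading.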
RORg inh: blocks mouse ROR gamma transcriptional activity; P51450; Drosophila S2 Gal4-RORgamma UAS-luciferase reporter, 20 h; Potency, µM (series often up to 53.6 µM), usual class: inhibitors; 5.4% of 310,000 active; AID 2551; further: nearly all actives have a fitted effect of over 60% in size
Target sequence (P51450 whole entry, looked up, the tested form may be a part): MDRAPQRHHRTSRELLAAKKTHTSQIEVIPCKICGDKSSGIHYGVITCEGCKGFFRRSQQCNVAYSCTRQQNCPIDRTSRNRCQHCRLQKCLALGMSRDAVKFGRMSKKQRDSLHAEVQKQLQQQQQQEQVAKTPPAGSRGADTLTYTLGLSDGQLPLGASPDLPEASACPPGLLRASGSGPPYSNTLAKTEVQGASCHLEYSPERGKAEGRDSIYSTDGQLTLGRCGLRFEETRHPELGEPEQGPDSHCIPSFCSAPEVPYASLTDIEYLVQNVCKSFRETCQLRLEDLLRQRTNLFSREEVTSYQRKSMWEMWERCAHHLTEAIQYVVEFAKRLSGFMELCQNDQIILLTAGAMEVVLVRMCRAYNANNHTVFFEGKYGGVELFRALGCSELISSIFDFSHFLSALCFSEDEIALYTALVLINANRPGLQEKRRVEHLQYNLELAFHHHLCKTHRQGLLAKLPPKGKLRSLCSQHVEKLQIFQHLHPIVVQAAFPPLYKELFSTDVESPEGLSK
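Using a luciferase readout, inhibitors were identified by reduced reporter activity in Drosophila cells coexpressing a copper-inducible Gal4–ROR gamma fusion and UAS-driven Photinus luciferase, incubated 20 hr after 700 uM copper sulfate.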
BCR signal inh: chronic active BCR signaling inhibition; AID 493014; Potency, µM (top dose mostly 46.1 µM), usual class: inhibitors; 0.05% of 340,000 active; ABC-DLBCL IkBa-CBG/CBR reporter, luminescence ratio, 4 h; active means well fitted inhibition curve with a large enough effect in the signal ratio, with a control signal flat, not every such curve was filed as active; inconclusive means small, poorly fitted or top-dose-only effect, or effect the other way, or a change in a side signal; the % refers to the signal ratio
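Doxycycline induced both beetle luciferases in TMD8 lymphoma cells; IKK-driven degradation limits the IkappaBalpha-fused green signal, while red luminescence normalises for cell number and nonspecific effects. Compounds tested up to 46 uM, 4 hrs.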
MCF10A rereplic: induces DNA re-replication in MCF 10a normal breast cells; MCF 10A DNA re-replication, Hoechst nuclear intensity, 48 h; Potency, µM (titrated, usually from 46.1 µM), usual class: activators; 2.9% of 350,000 active; further: nearly all actives have a fitted effect of over 50% in size
Gal4-VP16 FLuc: Gal4-VP16 reporter inhibition counter-screen | Drosophila S2 Gal4-VP16 UAS-luciferase, luminescence, 20 h | Potency, µM (doses to about 53.6 µM), most hits filed as inhibitors | 3.5% of 310,000 active | AID 2546;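 further: Gal4-VP16 expression switched on by copper sulfate through the metallothionein promoter; nearly all actives have a fitted effect of over 50% in size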
A number is an active result; . = inactive; ? = inconclusive; / = no result given; ! = not confirmed by another sample; [ ] = dose if it differs, or a comment. Unless noted, the call rests on the fitted dose curve; in most records, active means well fitted curve in the direction sought with a large enough effect; inconclusive means small, poorly fitted or top-dose-only effect, or another doubt; inactive means no such curve, though single readings can be large; an effect the other way counts as inactive or inconclusive.

SMILES	SW480 rerep	Giardia killer	RORg inh	BCR signal inh	MCF10A rereplic	Gal4-VP16 FLuc
CC(c1ccccc1)n1c(CCCO)nc2ccccc21 (configuration not stated)	.	.	.	.	.	.
Cc1ccc(-n2[nH]c(C)c(/C=N/n3c(C)nc4ccccc4c3=O)c2=O)cc1	?	.	17.8µM	?	4.61µM	?
O=C(CCC(=O)Nc1cccc([N+](=O)[O-])c1)N/N=C/c1cccs1	?	.	.	?	.	.
O=C(NCCOc1ccccc1F)c1cc([N+](=O)[O-])ccc1N1CCOCC1	9.2µM	.	.	.	?	.
COc1ccc(S(=O)(=O)N2CCOCC2)cc1NC(=O)C1CC1	.	.	/	.	.	/
COc1ccc(S(=O)(=O)N2CCCCC2)cc1NS(=O)(=O)c1cc(Cl)ccc1Cl	23µM	.	.	?	.	?
S=c1[nH]nc(-c2cccc(Cl)c2)n1Cc1ccccc1	.	.	2.51µM	.	.	2.51µM
S=C(Nc1ccc(Cl)c(Cl)c1)NC1CCCCC1	3.26µM	.	2.51µM	?	.	5.62µM
C[C@]12c3[nH]c4ccc(Cl)cc4c3CCN1C(=O)[C@@H](CC(=O)NCc1ccco1)C[C@@H]2C(=O)N1CCOCC1	.	.	/	.	.	/
O=C(NCCN1CCOCC1)C(=O)NCC1OCCCN1S(=O)(=O)c1ccc(F)cc1 (configuration not stated)	.	.	.	.	.	.
O=C(NCC(c1ccccc1Cl)N1CCCC1)c1ccc(N2CCCC2=O)cc1 (configuration not stated)	.	.	/	.	.	/
Cc1cc(C)n(-c2ccc(C(=O)NCC(=O)Nc3cc(Cl)ccc3Cl)cc2)n1	.	.	/	.	.	/
CC(=O)c1c(N2CCN(Cc3ccccc3)CC2)nc(=S)n(-c2ccccc2)c1C	.	.	.	.	?	.
O=C(CCN1C(=O)/C(=C/c2ccccc2F)SC1=S)N[C@@H](CO)Cc1ccccc1	22.4µM	.	.	?	?	.
N#Cc1c(N2CCCCC2)nc(N)c2c(N)nc3c(c12)CC(c1ccccc1)O3 (configuration not stated)	.[9.22 µM]	.	?	?	?	.
COc1ccc(CCNC(=O)CSc2nc(=O)n3cccc(C)c3n2)cc1OC	.	.	/	.	.	/
CC(/C=N/NC(=O)c1cccc(F)c1)=C\c1ccccc1	14.6µM	.	.	?	?	.
O=C(CCCn1c(=O)[nH]c2ccccc2c1=O)N1CCN(c2ccccn2)CC1	.	.	.	.	.	.
C/C(=N/NC(=O)c1nnn(-c2nonc2N)c1COc1ccccc1)c1ccccc1Cl	?	.	22.4µM	.	.	?
CCOc1ccccc1N=NC1C(=O)N(C(N)=S)N=C1C (configuration not stated)	?	.	0.708µM	?	.	1µM
CN(C)c1ccc(C=NNC(=O)c2cccc3ccccc23)c(Cl)c1	18µM	.	/	/	.	/
CN(CC(=O)Nc1ccccc1Br)Cc1nc2ccccc2c(=O)[nH]1	.	.	28µM	?	.	.
Cc1ccc2c(C)cc(=S)[nH]c2c1	.	.	3.98µM	.	.	?
CCNC(=O)NC(=O)CSc1ccc(S(=O)(=O)N(C)C2CCCCC2)cn1	.	.	/	.	.	/
Cc1cccc(C(=O)NNc2ncnc3c2cnn3-c2ccc(C)cc2C)c1	/	/	/	.	/	/
SMILES	SW480 rerep	Giardia killer	RORg inh	BCR signal inh	MCF10A rereplic	Gal4-VP16 FLuc
CC(C)(C)NC(=O)CSc1nc(Cc2ccccc2)nc2ccccc12	.	.	.	.	0.651µM	.
CCOC(=O)c1c(-c2ccc(C)o2)csc1NC(=S)NC(=O)c1ccc(F)cc1	.	.	1.78µM	.	?	3.16µM
CCC(NC(=O)c1ccccc1NC(=O)c1ccccc1)C(=O)OC (configuration not stated)	?	.	?	?	.	6.3µM
CCN(Cc1ccccc1)S(=O)(=O)c1ccc(C(=O)Nc2nnc(C3CC3)o2)cc1	?	.	.	.	.	0.56µM
O=C(Cc1ccccc1)NNC(=O)c1ccc(Br)o1	.	.	/	.	?	/
C=C(C)CNC(=S)N/N=C(\C)c1cccc(NC(C)=O)c1	.	.	10µM	.	.	?
Cc1ccc(S(=O)(=O)NCCc2nc3ccccc3[nH]2)cc1	.	.	.	.	.	.
Cc1ccc(NC(=S)N2CCN(C3CCCCC3)CC2)cc1	.	.	.	.	.	.
CCCCn1c(CCC)nc([N+](=O)[O-])c1Sc1ccc(Cl)cn1	.	.	?	?	?	10µM
O=[N+]([O-])c1cccc(S(=O)(=O)Nc2ccc(S(=O)(=O)N3CCCC3)cc2)c1	.	.	/	/	.	/
O=C(O)c1cccc(NC(=S)NC(=O)c2ccc3ccccc3c2)c1	.	.	10µM	?	.	7.08µM
O=C(NC(=S)Nc1cccc2ncccc12)c1cccs1	.	.	8.9µM	.	.	.
S=C(Nc1ccc(Cl)c(Cl)c1)N1CCOCC1	.	.	.	?	.	.
Cc1cc(F)ccc1NC(=O)CS(=O)(=O)c1cccc2nsnc12	/	.	/	/	/	/
COc1ccc(CCn2c(=N)c(C(=O)NC3CCCC3)cc3c(=O)n4ccccc4nc32)cc1	23µM	.	.	.	21µM	.
CC(Sc1nnc(C2CC2)n1C1CC1)C(=O)Nc1cccc(S(=O)(=O)N(C)C)c1 (configuration not stated)	.	.	/	.	.	/
N/C(=N\NC(=O)c1ccc(F)cc1)c1cc2ccccc2oc1=O	.	.	3.55µM	.	.	?
CC1=C(/C=C/C(C)=C/C=C/C(C)=C/C(=O)O)C(C)(C)CCC1	.	.	5µM!	?	.	.
Cc1nc2ccccc2n1CC(=O)OCC(=O)NC1CC1	.	.	.	.	.	.
C/C(CC(=O)Nc1ccccn1)=N\NC(=O)c1cccc(C)c1	.	.	.	?	.	.
COCCCn1c(=N)c(C(=O)NC2CCCCC2)cc2c(=O)n3ccccc3nc21	5.2µM	.	.	.	3.3µM	.
C#Cc1ccc([C@H]2C=C(C(=O)NC3CC3)O[C@@H](OCC)[C@@H]2CCCO)cc1	.	.	.	?	.	.
COc1ccc(C(C(=O)NCc2ccc(F)cc2)N(Cc2cccnc2)C(=O)c2snc(C(N)=O)c2N)cc1 (configuration not stated)	.	.	.	.	.	.
CCn1ccnc1CN(C)Cc1nc(-c2ccccc2)no1	.[1.84 µM]	.	?	?	?	?
